Results filed as inconclusive are left out. Unmarked numbers belong to inactive results. Calls of active or inactive are those of the source. Calls come from the whole dose curve; as a rule, active = well fitted inhibition curve with a large enough effect in the repeat runs; inconclusive = weak or mixed curves; inactive = no such curve, though single readings can be large or run the other way.
What follows are compounds tested against Cytochrome P450 1A2 (Homo sapiens) (UniProt P05177) (assay: Cytochrome P450 Family 1 Subfamily A Member 2 (CYP1A2) small molecule antagonists: luciferase reporter qHTS assay (AID 1671199; note: nearly all actives have a fitted effect of over 50% in size)). Conditions: P450-Glo CYP1A2 enzyme, luciferin luminescence, 1 h; series mostly up to 53 µM; activity change, negative = inhibition: at the top concentration.
Text: National Center for Advancing Translational Sciences [NCATS]
U.S. Environmental Protection Agency [EPA]
National Institutes of Environmental Health Sciences [NIEHS]
National Toxicology Program [NTP]
U.S. Food and Drug Administration [FDA]
Cytochrome P450 (CYP) enzymes are membrane-bound hemeproteins that play a key role in metabolism of drugs and xenobiotics. Evaluation of the effect of chemicals on CYP isozymes is useful to minimize the adverse drug reactions and toxicities in drug development process. Tox21 chemicals were tested for their effect on CYP enzyme activities by using P450-Glo (TM) screening systems (Promega Corporation, Madison, WI). These systems provide a luminescent method containing proluciferin substrates and are converted to luciferin products by CYP isozymes. The luciferin products formed are detected with a luciferin detection reagent, and the amount of light produced is proportional to CYP activity. P450-Glo (TM) CYP1A2 screening system (Catalog. No. V9770) was used to detect the compounds that interfere in CYP1A2 activity. The positive control compound used for CYP1A2 assay is furafylline (Sigma-Aldrich, St. Louis, MO).
Tox21 Assay Protocol Summary:
Two ul of enzyme-substrate mix was dispensed into medium binding white/solid 1536-well plates (Greiner Bio-One North America Inc., Monroe, NC) using a BioRaptr Flying Reagent Dispenser (FRD, Beckman Coulter, Brea, CA). Compounds dissolved in DMSO and positive control (furafyllline) were transferred to the assay plates at 23 nl using a Pintool station (Wako, San Diego, CA). The assay plates were incubated at room temperature for 10 min. Then 2 ul of NADPH regeneration solution was added to each well of the assay plates using an FRD and incubated at room temperature for 1 h. The reaction was stopped by adding 4 ul of detection reagent using an FRD and after 20 min incubation at room temperature the luminescence signal was measured using a ViewLux plate reader (Perkin Elmer, Shelton, CT). Data were expressed as relative luminescence units.
% is set by controls: 0 for no effect and ±100 for the full control effect; potency is the fitted concentration of half-maximal effect.

Sequence of Cytochrome P450 1A2 (Homo sapiens) (P05177 whole entry, looked up): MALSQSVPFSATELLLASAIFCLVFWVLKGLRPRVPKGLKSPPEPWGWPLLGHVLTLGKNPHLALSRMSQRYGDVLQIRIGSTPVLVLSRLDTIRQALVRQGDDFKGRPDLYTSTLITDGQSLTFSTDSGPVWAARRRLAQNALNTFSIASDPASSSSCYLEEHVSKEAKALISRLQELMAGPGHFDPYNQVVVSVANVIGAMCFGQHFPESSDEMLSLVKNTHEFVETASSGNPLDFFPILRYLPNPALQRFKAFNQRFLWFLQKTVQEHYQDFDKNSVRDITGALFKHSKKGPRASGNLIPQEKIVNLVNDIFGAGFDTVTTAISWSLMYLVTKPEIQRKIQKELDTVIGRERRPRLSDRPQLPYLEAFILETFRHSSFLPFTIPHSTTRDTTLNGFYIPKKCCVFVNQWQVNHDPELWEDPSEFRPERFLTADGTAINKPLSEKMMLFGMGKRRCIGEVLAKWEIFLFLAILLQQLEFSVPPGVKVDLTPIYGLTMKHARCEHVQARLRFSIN

SMILES	Potency	activity change, negative = inhibition
Cc1cc2nc(N)sc2cc1C	1.14 µM (active)	
CCN(CC)CC1CCCCN1CC(=O)N1c2ccccc2C(=O)Nc2cccnc21 (stereo not given)		6.71%
O=C(C(Cl)Cl)N1CCOC12CCCCC2		-9.77% [at 115 µM]
CC(C)(C)C1CCCCC1=O (stereo not given)		-17.3% [at 115 µM]
O=C(O)CN(CCN(CC(=O)O)CC(=O)O)CCN(CC(=O)O)CC(=O)O		13.9% [at 23.6 µM]
OCCN(CCO)c1ccccc1		-15.9% [at 115 µM]
CC1(C)S[C@@H]2[C@H](NC(=O)C(C(=O)O)c3ccccc3)C(=O)N2[C@H]1C(=O)O (stereo not given in full)		-7.42%
Cc1nc(-c2ccccn2)ncc1C(=O)Nn1cc(C)c2cc(F)ccc21	31.7 µM (active)	
Clc1cccc(-c2cc(Cl)cc(Cl)c2)c1	21.7 µM (active)	
Cc1ccc(C)c(N)c1	35.6 µM (active)	
O=C(O)[C@@H](O)[C@H](O)[C@H](O)[C@@H](O)C(=O)O		13.7%
COc1cc(N)c(Cl)cc1C(=O)NC1CCN(Cc2ccccc2)CC1		-8.5%
CCOc1ccc(NC(N)=O)cc1	35.6 µM (active)	
C1CSCCS1		-20.4% [at 115 µM]
O=Cc1ccc(F)c(Br)c1	35.6 µM (active)	
CCCc1c2oc(C(=O)O)cc(=O)c2cc2c(=O)cc(C(=O)O)n(CC)c12		11.8%
Cc1c(C(=O)NCCO)[n+](=O)c2ccccc2n1[O-]		-14.7%
C=CCCC=C		-18.4% [at 115 µM]
COc1cc(Cl)ccc1Cl	36.3 µM (active)	
CS(=O)(=O)c1ccc([C@@H](O)[C@@H](CF)NC(=O)C(Cl)Cl)cc1		-2.63%

SMILES	Potency	activity change, negative = inhibition
CN1CCN(c2c(F)cc3c(=O)c(C(=O)O)cn4c3c2SCC4)CC1		-1.77%
CCCCN1C[C@H](O)[C@@H](O)[C@H](O)[C@H]1CO		-2.8%
CCOc1ccc(NS(=O)(=O)c2ccc(N)cc2)nn1		-12.4%
CCN(O)CC		-10.8% [at 115 µM]
CCc1cc(Cl)c(OC)c(C(=O)NC[C@@H]2CCCN2CC)c1O	12.9 µM (active)	
CN(CCCN1c2ccccc2CCc2ccccc21)CC(=O)c1ccc(Cl)cc1	11 µM (active)	
Oc1ccccc1C=NCc1ccccc1		14.3%
O=C(O)c1ccccc1Nc1cc(Cl)ccc1C(=O)O		12.6% [at 23.6 µM]
O=c1[nH]c(=O)n([C@H]2C[C@H](O)[C@@H](CO)O2)cc1C(F)(F)F		-15.1%
COc1ccc(S(=O)(=O)Nc2nnc(CC(C)C)s2)cc1		12.7%
FC(F)(F)C(F)(F)C(F)(F)C(F)(F)C(F)(F)C(F)(F)C(F)(F)C(F)(F)Br		-8.72%
NC/C=C/C(=O)O		-11.5%
O=c1[nH]cnc2c1ncn2[C@@H]1O[C@H](CO)[C@@H](O)[C@H]1O		15.3%
C=Cc1ccccc1		-15.8% [at 115 µM]
Cc1ccsc1C(=CCCN1CCC[C@@H](C(=O)O)C1)c1sccc1C		-20.8%
CCC(=O)Nc1ccc(O)cc1		-4.88%
Cc1cc(S(=O)(=O)O)c(N)cc1Cl		-12.2% [at 115 µM]
CCCCC(=O)O[C@]1(C(=O)CO)[C@H](C)C[C@H]2[C@@H]3CCC4=CC(=O)C=C[C@]4(C)[C@@]3(F)[C@@H](O)C[C@@]21C		10.4%
CC1(C)O[C@@H]2C[C@H]3[C@@H]4CCC5=CC(=O)CC[C@]5(C)[C@@]4(F)[C@@H](O)C[C@]3(C)[C@]2(C(=O)CCl)O1		13.6%
CC(=O)Oc1cc(C(C)C)c(OCCN(C)C)cc1C	5.12 µM (active)	
